Source: PubChem (National Center for Advancing Translational Sciences (NCATS))
Only some compounds are listed: those with a hit (about 9.4% of all), similar ones and a draw of the others.
Pf growth 48h: P. falciparum growth inhibition at 48 hours (one generation) | 5.9% of 310,000 active | P. falciparum luciferase growth in erythrocytes, 48 h | Potency, µM (highest dose often 28.7 µM), without a hit: at the top dose activity change, negative = inhibition, actives largely listed as inhibitors | AID 504832; note: % is set by controls: 0 for no effect and ±100 for the full control effect
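Growth was read as firefly luciferase luminescence after a 48 h, 37 C, 5% CO2 exposure of compounds to reporter-bearing P. falciparum cultures (0.1% parasitemia, 2% hematocrit final) in Albumax-supplemented RPMI 1640.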
SARS PLP yeast: inhibitors of SARS-CoV papain-like protease in yeast. Potency, µM (doses to about 32.9 µM), for inactives: top-dose activity, positive = growth rescue, actives largely listed as activators. 0.19% of 330,000 active. S. cerevisiae expressing SARS-CoV PLpro, growth rescue. AID 485353; calls by dose curve; note: 0% is about no effect; nearly all actives have a fitted effect of over 55% in size
Pf growth 96h: inhibits malaria parasite growth, 96 h. P. falciparum luciferase reporter growth, 96 h. Potency, µM (highest dose often 28.7 µM), inactives show at the top dose activity change, negative = inhibition, hits mostly inhibitors. 6.9% of 320,000 active. AID 504834; note: % is set by controls: 0 for no effect and ±100 for the full control effect
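P. falciparum expressing integrated firefly luciferase grown in erythrocytes (2% hematocrit, 0.05% parasitemia final) with compounds for 96 hours at 37 C, 5% CO2. Growth inhibition read as loss of luminescence after adding luciferase detection reagent.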
AMA1-RON2 inh: disrupts binding of P. falciparum AMA1 to RON2 | AlphaScreen AMA1-biotinylated RON2 peptide binding | Potency, µM (series often up to 58.2 µM), for the others: top-dose activity change, negative = inhibition, usual class: inhibitors | 0.2% of 360,000 active | AID 720542;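 note: 0% = vehicle wells and -100% = peptide control; nearly all actives have a fitted effect of over 45% in size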
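AMA1 (3D7) with his tag at 25 nM final met compounds first, then biotinylated RON2 peptide at 25 nM; detection used donor plus acceptor beads, 10 µg/mL apiece, read by AlphaScreen after 30 min at room temperature.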
Numbers without * were called inactive; ? = inconclusive; nt = not tested or not shown; [ ] = remark or other dose. Unless noted, calls come from the whole dose curve; as a rule, active = well fitted curve in the direction sought with a large enough effect; inconclusive = small, poorly fitted or top-dose-only effect, or another doubt; inactive = no such curve, though single readings can be large; an effect the other way counts as inactive or inconclusive. Potency is the fitted concentration of half-maximal effect.

SMILES	Pf growth 48h	SARS PLP yeast	Pf growth 96h	AMA1-RON2 inh
CCCCCC(=O)NC(=S)NC1C2CC3CC(C2)CC1C3 (stereo unspecified)	4.65µM*	-2.2%	3.7µM*	25.0%
Cc1nc(SCC(=O)OCc2ccccc2)c(C#N)c(-c2ccccc2)c1C(=O)Nc1ccccc1	?	5.4%	?	-3.3%
CCOc1cc(NC(=O)C2CC2)c(OCC)cc1NC(=O)c1ccccc1OCC	5.86µM*	-1.1%	-20.0%	-20.7%
COc1ccc2c(c1)C1=NN(/C(C)=C\C(C)=O)C(c3ccccc3)C1CC2 (stereo unspecified)	13.1µM*	-4.0%	1.2%	0.0%
CC(=C/c1ccc(C(C)C)cc1)/C=N/NC(=O)c1ccncc1	13.1µM*	13.7%	?	49.6%
Cc1ccc(CNS(=O)(=O)c2ccc3c(c2)NC(=O)CO3)cc1	20.8%	-3.1%	51.8%	-3.5%
CCOC(=O)c1[nH]c2ccc(F)cc2c1NC(=O)C(C)N1CCc2cc(OC)c(OC)cc2C1 (stereo unspecified)	14.7µM*	0.5%	?	-2.4%
CCOc1ccc2nc(N(CCCN(C)C)C(=O)c3ccc(S(=O)(=O)N4CCc5ccccc5C4)cc3)sc2c1	?	8.6%	?	0.0%
CC(C)C(=O)NNC(=O)c1ccccn1	?	-2.0%	13.1µM*	6.1%
O=C(N[C@H]1CP(=O)(Oc2ccccc2)O[C@H](COCc2ccccc2)[C@H]1O)C(Cl)(Cl)Cl (stereo partly specified)	?	-0.5%	11.7µM*	-2.3%
COc1ccc(CCC(=O)N2CCN(S(=O)(=O)c3ccc4ccccc4c3)CC2)cc1	-27.8%	?	?	-5.4%
Cc1ccc2nc(SCc3ccc([N+](=O)[O-])cc3)nc(C)c2c1	2.0%	4.0%	3.3%	2.7%
CCC1=C(CC2NCCc3ccccc32)CC2c3cc(OC)c(OC)cc3CCN2C1 (stereo unspecified)	nt	nt	nt	-25.4%
CCOC(=O)C1(Cc2ccccc2C)CCCN(C(=O)c2ccccn2)C1 (stereo unspecified)	-3.9%	-3.2%	?	20.3%
CC(=O)N1CCC(=NNc2ccnc3cc(Cl)ccc23)CC1	1.85µM*	-6.3%	2.62µM*	-13.8%
O=C(NNC1=Nc2ccccc2SC1)c1cccc([N+](=O)[O-])c1	?	-0.7%	10.4µM*	45.7%
C=CCNC(=O)CN1CCN(C(c2ccccc2)c2ccccc2)CC1	?	5.4%	13.1µM*	-10.5%
COC(=O)CC1C(=O)NCCN1C(=O)CSc1nnnn1-c1ccc(OC)cc1 (stereo unspecified)	-6.2%	-1.3%	-22.5%	-1.2%
C/C(=N\NC(=O)c1nnn(-c2nonc2N)c1-c1ccc2c(c1)OCO2)c1ccccc1	?	3.2%	14.7µM*	12.4%
Cc1cccc(-c2nnc(SCC#N)n2Cc2ccccc2)c1	nt	0.8%	?	3.7%
O=C(Nc1ccccn1)c1cc(-c2cccc(Cl)c2)nc2ccccc12	3.29µM*	-0.5%	43.5%	7.4%
Cc1cc(C)cc(OCC(=O)Nc2nonc2NC(=O)COc2cc(C)cc(C)c2)c1	?	6.8%	-19.7%	-42.7%
CC(c1nnnn1C(C)(C)C)N(Cc1cccnc1)Cc1ccccc1Cl (stereo unspecified)	13.1µM*	-9.0%	nt	-4.5%
COC(=O)c1c(-c2cccc(C)c2)csc1NC(=O)C1CCCO1 (stereo unspecified)	13.1µM*	-0.4%	4.1%	-26.6%
Cc1cccc(CCNC(=O)CCCOc2cc(=O)n(C)c3ccccc23)c1	?	-3.4%	?	10.8%
SMILES	Pf growth 48h	SARS PLP yeast	Pf growth 96h	AMA1-RON2 inh
CCOc1cc(NC(=O)C2CC2)c(OCC)cc1NC(=O)c1cc(OC)c(OC)c(OC)c1	-12.6%	-1.3%	-18.8%	4.1%
CC1C2CCC3C4CC=C5CC(N(C)C)CC[C@@]5(C)C4CC[C@@]32CN1C (stereo partly specified)	15.1µM*	nt	?	nt
CC(OC(=O)CN1C(=O)c2ccccc2C1=O)C(=O)NCc1ccccc1 (stereo unspecified)	4.1%	?	33.8%	-8.4%
C=CCN(CC=C)c1nc2ccccc2nc1C(C#N)C(=O)OCCOC (stereo unspecified)	10.4µM*	-1.9%	6.57µM*	0.8%
CCNc1nc(Oc2ccc(OC)cc2)cc(C(F)(F)F)n1	-0.4%	1.5%	26.4%	50.4%
Cn1cc(C(=O)NCCN2CCN(c3cccc(Cl)c3)CC2)c2c3ccccc3n(C)c2c1=O	1.04µM*	4.4%	?	6.3%
O=C(NCC1CCCO1)C1CCCN(S(=O)(=O)c2cccc(C(F)(F)F)c2)C1 (stereo unspecified)	7.8%	1.2%	?	1.6%
COc1ccc(N2CCN(C(=O)c3ccc(CS(=O)(=O)c4ccccc4C)o3)CC2)cc1	13.4%	-1.1%	10.4µM*	-0.7%
CCOc1ccc(NC(=O)C2=NN(c3ccccc3)C(=O)CC2)cc1S(=O)(=O)N1CCCCC1	11.7µM*	-4.0%	?	-7.6%
CC(OC(=O)c1ccccc1C(=O)N(C)c1ccccc1)C(=O)Nc1ccc(C(N)=O)cc1 (stereo unspecified)	2.0%	-1.0%	?	0.9%
O=C(NC(c1ccc(Cl)cc1)c1cnccn1)C1CCN(CCOc2ccc(F)cc2)CC1 (stereo unspecified)	nt	nt	nt	-0.3%
COc1ccc(/C=N/Nc2cc(C)nc3ccc(OC)cc23)c(OC)c1	?	10.1%	?	-25.7%
CN1c2ccccc2C2(C)CCCC3=Cc4cc([N+](=O)[O-])cc([N+](=O)[O-])c4OC312 (stereo unspecified)	5.86µM*	17.2%	?	?
O=C(NC(=S)Nc1ccc2c(c1)OCO2)c1ccc(Cl)cc1	239.0%	0.5%	89.9%	23.4%
COc1cc(OC)cc(C(=O)/C=C2\Sc3ccccc3N2C)c1	148.5%	-1.1%	87.2%	6.1%
COc1cccc(C2C3=C(N=C4SCC(=O)N42)c2ccccc2CC3)c1OC (stereo unspecified)	11.7µM*	26.9%	186.2%	61.1%
CCOc1cc(S(=O)(=O)N2CCCC2)ccc1Cl	nt	1.5%	11.7µM*	0.1%
C/C(=N\NC(=O)c1cc(-c2ccc(C)s2)nc2ccccc12)c1cccnc1	-6.5%	4.7%	?	50.7%
CCc1ccc(NC(=O)NNC(=O)c2cc3ccccc3cc2O)cc1	-1.2%	-6.0%	12.2%	94.5%
Cc1ccc(C(=O)N2CCN(S(=O)(=O)c3ccc(Br)cc3)CC2)o1	6.57µM*	-2.1%	?	-11.8%
CC(=O)Nc1ccc(S(=O)(=O)N2CCC3(CC2)OCCO3)cc1	19.8%	0.0%	9.28µM*	-5.3%
Cc1cc(N(C)C)nc(Nc2ccccc2)n1	13.1µM*	2.0%	11.7µM*	-8.3%
OC(Cn1c2ccccc2c2ccccc21)C[n+]1cccc2ccccc21 (stereo unspecified)	6.57µM*	-1.2%	3.29µM*	-15.5%
CC(=O)Nc1ccc(NC(=O)C2CCN(C(=O)C3CC(=O)N(c4ccc(C)cc4)C3)CC2)cc1 (stereo unspecified)	-13.4%	1.4%	25.0%	5.9%
